# According to PubChem BioAssay AID623870 (Broad Institute, 2012):
# Out of some 390,000 compounds screened, about 2,600 (0.67%) were called active. What follows is part of a selection rich in actives, with near analogues and random picks from the rest. Values without a mark were called inactive.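 The calls were made as follows: active = mean inhibition of replicates at least 50% and at least half of replicates each reaching 50%; inconclusive = half or more replicates reach 50% but mean below 50%; inactive = the rest.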
# Biological target: Transforming acidic coiled-coil-containing protein 3 (Homo sapiens) (UniProt Q9Y6A5)
# Experiment: disruptors of ARNT/TACC3 protein interaction, primary screen, biochemical, AlphaScreen, single concentration (AID 623870);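 also: 0% = complete ARNT plus TACC3 wells and 100% = ARNT alone without TACC3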
# Details: AlphaScreen His-ARNT PAS-B/GST-TACC3 binding, luminescence; at 9.99 µM; hits give high values; TACC3 fragment carries E629A point mutation
row,SMILES,inhibition
1,C[C@@H]1CN([C@H](C)CO)C(=O)c2cccc(NS(=O)(=O)c3cccs3)c2O[C@@H]1CN(C)C(=O)Nc1cccc2ccccc12,26.7%
2,Cc1ccc(C(=O)Nc2ccc(C)c(S(=O)(=O)N(C)C)c2)s1,-4.57%
3,CCOC(=O)c1ccc(Nc2cc3ccccc3c(=O)[nH]2)cc1,4.54% (active)
4,COc1ccc(-c2ccc3c(c2)[C@H]2[C@H](CCN2C(=O)c2ccc4c(c2)OCO4)[C@@H](CO)N3)cc1,2.52%
5,CCCNC(=O)C[C@H]1CC[C@H]2[C@@H](COC[C@@H](O)CN2C(=O)Nc2ccc(Cl)c(Cl)c2)O1,-0.599%
6,Cc1ccc(S(=O)(=O)Nc2ccc3c(c2)CC(=O)N([C@@H](C)CO)C[C@@H](C)[C@@H](CN(C)S(=O)(=O)c2ccccc2)O3)cc1,-1.52%
7,O=C(NNc1nc(N2CCCC2)nc(N2CCCC2)n1)c1ccccc1,-2.38%
8,O=c1/c(=C/c2ccc(CNS(=O)(=O)c3ccccc3)o2)sc2n1CCN=2,40.1%
9,COc1ccc(Cc2nnc(SCC(=O)Nc3ccc(C)c(Cl)c3)[nH]c2=O)cc1,-0.289%
10,Cc1nc2ccccc2c(=O)n1-c1ccc(NS(=O)(=O)c2ccc(F)cc2F)cc1,-1.59%
11,CO[C@@H]1CN(C)C(=O)c2ccc(NC(=O)NC(C)C)cc2OC[C@@H](C)N(C(=O)NC(C)C)C[C@H]1C,-3.87%
12,CNC(=O)C(=O)N/N=C/c1ccccn1,57.1% (active)
13,COC(=O)[C@@H]1[C@@H](CO)[C@@H]2Cn3c(ccc(C4=CCCC4)c3=O)[C@@H]2N1Cc1cncnc1,-4.04%
14,O=C(COC(=O)c1ccc([N+](=O)[O-])o1)NC12CC3CC(CC(C3)C1)C2,31.3% (active)
15,C[C@@H]1CN([C@H](C)CO)C(=O)c2c(c3ccccc3n2C)-c2ccccc2CO[C@@H]1CN(C)C(=O)Nc1ccccc1,6.33%
16,C[C@H]1CN([C@@H](C)CO)C(=O)c2cc(NC(=O)CCN3CCOCC3)ccc2O[C@@H]1CN(C)C(=O)Nc1ccc(C(F)(F)F)cc1,26.6%
17,CC(C)NC(=O)N(C)C[C@H]1OCCCC[C@H](C)Oc2ccc(NC(=O)CCCN(C)C)cc2C(=O)N([C@@H](C)CO)C[C@H]1C,-0.512%
18,C[C@@H]1CN([C@@H](C)CO)C(=O)c2cc(-c3cccc(F)c3)cnc2O[C@@H]1CN(C)Cc1ccccc1,1.97%
19,CCC(CC)c1nnc(NC(=O)C2=COCCO2)s1,-6.14%
20,Cc1ccc(S(=O)(=O)N(C)C[C@@H]2Oc3c(NC(=O)c4nc5ccccc5s4)cccc3C(=O)N([C@H](C)CO)C[C@@H]2C)cc1,9.91%
21,CN(C)C(=O)C[C@@H]1CC[C@H](NC(=O)NC2CCCCC2)[C@@H](CO)O1,-17%
22,COCC(=O)N1[C@H](CNC(=O)c2ccccn2)[C@H](c2ccccc2)[C@@H]1CO,0.322%
23,CCCNC(=O)Nc1ccc2c(c1)OC[C@@H](C)N(C(=O)c1ccccc1F)C[C@H](C)[C@@H](OC)CN(C)C2=O,-9.6%

row,SMILES,inhibition
1,Cc1ncc(CO)c(/C=N/NC(=O)c2cccc(S(=O)(=O)N3CCCC3)c2)c1O,75.9% (active)
2,CC[C@H](C)[C@@H](C(=O)N1CCNCC1)n1cc([C@@H](N)Cc2ccc(O)cc2)nn1,-3.75%
3,C[C@H]1CN([C@@H](C)CO)C(=O)c2cc(NC(=O)Cn3cnnn3)ccc2O[C@@H]1CN(C)C(=O)Nc1ccccc1,-0.158%
4,Cc1ccc(S(=O)(=O)N2CCCC2CO)cc1 (stereo unspecified),-6.07%
5,CC(C)(C)Nc1nc(-c2ccccn2)nc2ccccc12,93% (active)
6,Cc1ccc(S(=O)(=O)n2oc(=O)c(C3CCCCC3)c2N)cc1,64.1% (active)
7,CCc1nnc(NS(=O)(=O)c2ccc(N=Cc3c(C)[nH]n(-c4ccc(C)cc4)c3=O)cc2)s1,45.6% (active)
8,CC(c1ccccn1)N(CCN(C)C)C(=S)Nc1ccccc1F (stereo unspecified),56.1% (active)
9,Cc1ccc(S(=O)(=O)N2C[C@@H](O)COC[C@@H]3O[C@@H](CC(=O)N[C@H]4CCN(Cc5ccccc5)C4)CC[C@H]32)cc1,-6.23%
10,CN(C)C(=O)C[C@@H]1CC[C@H]2[C@@H](COC[C@H](O)CN2C(=O)c2ccncc2)O1,-9.54%
11,C[C@@H]1CN([C@H](C)CO)C(=O)Cc2cc(NC(=O)CCC(F)(F)F)ccc2O[C@@H]1CN(C)CC1CCCCC1,2.83%
12,COc1ccccc1-c1nnc(NC(=O)c2cccc(N3C(=O)CCC3=O)c2)o1,60.7% (active)
13,CCCC(=O)Nc1ccc2c(c1)OC[C@H](C)N(C(=O)C1CCCC1)C[C@@H](C)[C@H](OC)CN(C)C2=O,-5.43%
14,CCCN(C)C[C@@H]1Oc2cc(-c3ccc(C)cc3)ccc2S(=O)(=O)N([C@@H](C)CO)C[C@H]1C,3.53%
15,C[C@@H]1CCCCO[C@H](CN(C)Cc2ccc(Cl)c(Cl)c2)[C@H](C)CN([C@@H](C)CO)C(=O)c2cc(NC(=O)C3CCCCC3)ccc2O1,-6.84%
16,Cc1ccc(S(=O)(=O)Nc2ccc3c(c2)C(=O)N([C@H](C)CO)C[C@H](C)[C@H](CN(C)C(=O)Nc2ccc4c(c2)OCO4)OCCCC[C@@H](C)O3)cc1,-0.754%
17,CN(C)C(=O)c1cccc(-c2ccc3c(c2)[C@H]2[C@H](CCN2C(=O)Cc2ccccc2)[C@H](CO)N3)c1,-7.24%
18,O=C1c2ccccc2-c2ncnc3c(N4CCOCC4)cc(N4CCOCC4)c1c23,11.8%
19,Nc1nonc1-n1nnc(C(=O)N/N=C/c2cc(Br)ccc2O)c1CSC1=NCCS1,17.4%
20,C[C@H]1CN([C@@H](C)CO)C(=O)Cc2cc(NC(=O)Nc3cccc4ccccc34)ccc2O[C@@H]1CN(C)C,-6.19%
21,CCC(=O)N(C)C[C@H]1Oc2ncc(C#CC(C)C)cc2C(=O)N([C@@H](C)CO)C[C@H]1C,-8.34%
22,CCOc1cccc(/C=N/NC(=S)NCCN2CCOCC2)c1O,64.9% (active)
23,CCCNC(=O)Nc1ccc2c(c1)C(=O)N(C)C[C@@H](OC)[C@@H](C)CN(Cc1ccccn1)[C@@H](C)CO2,-2.12%
